Assay results: PubChem BioAssay (EPA / NIEHS)
Active and inactive are the calls of the source. Rule for the calls: active = hit-call score of the fitted dose curve at least 0.9, where 1 is the maximum; inactive = score below 0.9.

Tests used:
Settings in all cases: mRNA level, 48 h; actives raise or lower the signal
[1] = read-out: adenosine kinase (ADK) gene, ADK (gene 132); test: LTEA_HepaRG_ADK: Life Technologies and Expression Analysis (LTEA) Assay for adenosine kinase (ADK) gene using HepaRG (AID 2283471)
Procedure, shortened: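 Differentiated HepaRG cells dosed 48 h in serum-free induction medium, 0.5% DMSO vehicle, eight half-log concentrations from 100 uM, in duplicate. ADK mRNA by TaqMan qRT-PCR normalised to ACTB, GAPDH, POLR2A; bidirectional fit versus DMSO.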

[2] = read-out: Alpha-fetoprotein (AFP) gene, AFP (gene 174); test: LTEA_HepaRG_AFP: Life Technologies and Expression Analysis (LTEA) Assay for Alpha-fetoprotein (AFP) gene using HepaRG (AID 2283472)
Procedure, shortened: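 qRT-PCR (Fluidigm TaqMan) readout of AFP transcript, normalized to three housekeeping genes, fitted bidirectionally against 0.5% DMSO baseline. HepaRG cells received chemicals for 48 h in serum-free induction medium, top concentration 100 uM, half-log steps.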

BCL2L11 (gene 10018) = test: LTEA_HepaRG_BCL2L11: Life Technologies and Expression Analysis (LTEA) Assay for Bcl-2 (BCL2L11) gene using HepaRG (AID 2283473)
Procedure, shortened: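 Human hepatic HepaRG cultures are treated 48 h with test chemicals (maximum 100 uM, 0.5% DMSO vehicle). Expression of BCL2L11 is measured by qRT-PCR against ACTB, GAPDH and POLR2A, with activity in either direction scored relative to vehicle.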

[3] = read-out: Apolipoprotein A-V (APOA5) gene, APOA5 (gene 116519); test: LTEA_HepaRG_APOA5: Life Technologies and Expression Analysis (LTEA) Assay for Apolipoprotein A-V (APOA5) gene using HepaRG (AID 2283474)
Procedure, shortened: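 Concentration-response of APOA5 expression in HepaRG: eight half-log doses to 100 uM, 48 h, qRT-PCR normalized to ACTB/GAPDH/POLR2A, bidirectional fitting with 0.5% DMSO as baseline.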

[4] = read-out: Apoptosis regulator Bcl-2 (Homo sapiens) (UniProt P10415); test: LTEA_HepaRG_BCL2: Life Technologies and Expression Analysis (LTEA) Assay for Bcl-2 gene using HepaRG (AID 2283475)
Procedure, shortened: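 qRT-PCR read-out (Fluidigm TaqMan) of BCL2 transcript, normalised to three housekeeping genes, after 48 h chemical exposure of HepaRG cells; 8-point half-log series, top 100 uM, 0.5% DMSO vehicle. Gain or loss of signal fitted relative to DMSO baseline.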

[5] = read-out: Bcl-2 (BID) gene, BID (gene 637); test: LTEA_HepaRG_BID: Life Technologies and Expression Analysis (LTEA) Assay for Bcl-2 (BID) gene using HepaRG (AID 2283476)
Procedure, shortened: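 HepaRG, 48 h exposure, 8-pt half-log series, top 100 uM, 0.5% DMSO vehicle, duplicates. Readout: BID mRNA by TaqMan qRT-PCR; housekeeping-normalized; bidirectional curve fit vs DMSO baseline.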

Caspase-3 (Homo sapiens) = Caspase-3 (Homo sapiens) (UniProt P42574); test: LTEA_HepaRG_CASP3: Life Technologies and Expression Analysis (LTEA) Assay for cysteine-aspartic acid protease (CASP3) using HepaRG (AID 2283477)
Procedure, shortened: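 Transcript-level assay: CASP3 mRNA in human HepaRG after 48 h treatment, eight half-log concentrations from 100 uM in 0.5% DMSO, quantified by qRT-PCR.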

[6] = read-out: Cytochrome P450 (CYP24A1), CYP24A1 (gene 1591); test: LTEA_HepaRG_CYP24A1: Life Technologies and Expression Analysis (LTEA) Assay for Cytochrome P450 (CYP24A1) using HepaRG (AID 2283478)
Procedure, shortened: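 Gene expression of CYP24A1 by TaqMan qRT-PCR in HepaRG after 48 h treatment, highest concentration 100 uM; activity fitted in both directions relative to DMSO vehicle.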

[7] = read-out: Cytochrome P450 (CYP1A2), CYP1A2 (gene 1544); test: LTEA_HepaRG_CYP1A2: Life Technologies and Expression Analysis (LTEA) Assay for Cytochrome P450 (CYP1A2) using HepaRG (AID 2283479)
Procedure, shortened: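 In duplicate wells, HepaRG cultures maintained in 0.5% DMSO were treated 48 h across an 8-point, half-log series topping at 100 uM; phenobarbital (1 mM) served as induction control. Expression was read by qRT-PCR.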

[8] = read-out: cysteine-aspartic acid protease (CASP8), CASP8 (gene 841); test: LTEA_HepaRG_CASP8: Life Technologies and Expression Analysis (LTEA) Assay for cysteine-aspartic acid protease (CASP8) using HepaRG (AID 2283480)
Procedure, shortened: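 CASP8 transcript measured by TaqMan qRT-PCR with ACTB/GAPDH/POLR2A normalization, after 48 h chemical exposure of HepaRG cells in serum-free induction medium. Eight concentrations, top 100 uM, half-log steps, 0.5% DMSO vehicle; fits in both directions versus DMSO.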

[9] = read-out: Cytochrome P450 (CYP2B6), CYP2B6 (gene 1555); test: LTEA_HepaRG_CYP2B6: Life Technologies and Expression Analysis (LTEA) Assay for Cytochrome P450 (CYP2B6) using HepaRG (AID 2283481)
Procedure, shortened: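 Human HepaRG, 48 h dosing, 0.5% DMSO vehicle, top dose 100 uM. CYP2B6 transcript by qRT-PCR, housekeeping-normalized, bidirectional curve fit.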

[10] = read-out: Cytochrome P450 2C19 (Homo sapiens) (UniProt P33261); test: LTEA_HepaRG_CYP2C19: Life Technologies and Expression Analysis (LTEA) Assay for CYP2C19 using HepaRG (AID 2283482)
Procedure, shortened: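 Endpoint: CYP2C19 mRNA change, bidirectional fit vs 0.5% DMSO. Cells: HepaRG, 48 h exposure, eight-point series topping at 100 uM. Quantitation: qRT-PCR normalized to ACTB, GAPDH, POLR2A.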

CYP2C8 (gene 1558) = test: LTEA_HepaRG_CYP2C8: Life Technologies and Expression Analysis (LTEA) Assay for CYP2C8 using HepaRG (AID 2283483)
Procedure, shortened: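 CYP2C8 expression measured by TaqMan qRT-PCR and normalized to three housekeeping genes. HepaRG cultures were treated for 48 h with an eight-point half-log series topping at 100 uM, vehicle 0.5% DMSO, duplicates; fitted both directions against DMSO.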

CYP2C9 (gene 1559) = test: LTEA_HepaRG_CYP2C9: Life Technologies and Expression Analysis (LTEA) Assay for CYP2C9 using HepaRG (AID 2283484)
Procedure, shortened: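 CYP2C9 transcript level, quantified by TaqMan qRT-PCR against three housekeeping genes, was fitted bidirectionally relative to 0.5% DMSO. HepaRG cultures were treated 48 h, in duplicate, at eight half-log concentrations topping at 100 uM.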

CYP2E1 (gene 1571) = test: LTEA_HepaRG_CYP2E1: Life Technologies and Expression Analysis (LTEA) Assay for CYP2E1 using HepaRG (AID 2283485)
Procedure, shortened: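 CYP2E1 transcript was measured by TaqMan qRT-PCR in human HepaRG cultures after 48 h chemical exposure (top 100 uM, half-log steps, 0.5% DMSO vehicle). Housekeeping-gene normalization; gain or loss fitted relative to DMSO baseline.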

CYP4A11 (gene 1579) = test: LTEA_HepaRG_CYP4A11: Life Technologies and Expression Analysis (LTEA) Assay for CYP4A11 using HepaRG (AID 2283486)
Procedure, shortened: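 Human hepatic HepaRG cultures receive duplicate 48 h exposures across a concentration-response series topping at 100 uM. Expression changes in CYP4A11 are measured by qRT-PCR relative to DMSO controls.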

[11] = read-out: Cytochrome P450 3A4 (Homo sapiens) (UniProt P08684); test: LTEA_HepaRG_CYP3A4: Life Technologies and Expression Analysis (LTEA) Assay for CYP3A4 using HepaRG (AID 2283487)
Procedure, shortened: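 Differentiated HepaRG cells in serum-free induction medium exposed in duplicate for 48 h to 8 half-log concentrations up to 100 uM in 0.5% DMSO. CYP3A4 mRNA measured by qRT-PCR normalized to ACTB, GAPDH and POLR2A; bidirectional fit versus DMSO.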

[12] = read-out: DNA damage-inducible transcript 3 (DDIT3), DDIT3 (gene 1649); test: LTEA_HepaRG_DDIT3: Life Technologies and Expression Analysis (LTEA) Assay for DNA damage-inducible transcript 3 (DDIT3) using HepaRG (AID 2283488)
Procedure, shortened: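 qRT-PCR readout (Fluidigm TaqMan), housekeeping-normalized to ACTB, GAPDH, POLR2A. HepaRG cells, 48 h exposure, 8-point half-log series from 100 uM in 0.5% DMSO, duplicates. Gain or loss of signal fitted against DMSO baseline.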

[13] = read-out: Pro-epidermal growth factor (Homo sapiens) (UniProt P01133); test: LTEA_HepaRG_EGF: Life Technologies and Expression Analysis (LTEA) Assay for Epidermal growth factor (EGF) using HepaRG (AID 2283489)
Procedure, shortened: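 Concentration-response mRNA assay: HepaRG cells dosed 48 h (max 100 uM, 0.5% DMSO), EGF measured by qRT-PCR and normalized to ACTB/GAPDH/POLR2A.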

[14] = read-out: Early growth response protein 1 (EGR1) transcription factor, EGR1 (gene 1958); test: LTEA_HepaRG_EGR1: Life Technologies and Expression Analysis (LTEA) Assay for Early growth response protein 1 (EGR1) transcription factor using HepaRG (AID 2283490)
Procedure, shortened: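 EGR1 transcript levels quantified by qRT-PCR (Fluidigm arrays) against three housekeeping genes after 48 h chemical exposure of HepaRG cells. Eight-point half-log series topping at 100 uM, 0.5% DMSO vehicle, analyzed for gain or loss.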

Measured: outcome

Sequence of Cytochrome P450 3A4 (Homo sapiens) (P08684 whole entry, looked up): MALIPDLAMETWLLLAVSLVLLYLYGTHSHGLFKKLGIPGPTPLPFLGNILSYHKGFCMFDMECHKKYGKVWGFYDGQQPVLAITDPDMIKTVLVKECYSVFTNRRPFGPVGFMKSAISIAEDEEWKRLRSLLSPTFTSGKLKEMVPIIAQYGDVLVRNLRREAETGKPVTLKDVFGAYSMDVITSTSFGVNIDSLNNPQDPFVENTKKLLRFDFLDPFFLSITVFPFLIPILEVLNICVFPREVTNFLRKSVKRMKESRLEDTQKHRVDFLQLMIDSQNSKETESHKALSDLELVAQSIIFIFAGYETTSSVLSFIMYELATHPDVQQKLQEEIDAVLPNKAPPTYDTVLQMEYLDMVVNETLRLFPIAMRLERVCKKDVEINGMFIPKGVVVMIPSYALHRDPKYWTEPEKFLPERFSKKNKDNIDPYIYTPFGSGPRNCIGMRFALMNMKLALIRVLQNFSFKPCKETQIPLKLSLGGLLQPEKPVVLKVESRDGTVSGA
Sequence of Cytochrome P450 2C19 (Homo sapiens) (P33261 whole entry, looked up): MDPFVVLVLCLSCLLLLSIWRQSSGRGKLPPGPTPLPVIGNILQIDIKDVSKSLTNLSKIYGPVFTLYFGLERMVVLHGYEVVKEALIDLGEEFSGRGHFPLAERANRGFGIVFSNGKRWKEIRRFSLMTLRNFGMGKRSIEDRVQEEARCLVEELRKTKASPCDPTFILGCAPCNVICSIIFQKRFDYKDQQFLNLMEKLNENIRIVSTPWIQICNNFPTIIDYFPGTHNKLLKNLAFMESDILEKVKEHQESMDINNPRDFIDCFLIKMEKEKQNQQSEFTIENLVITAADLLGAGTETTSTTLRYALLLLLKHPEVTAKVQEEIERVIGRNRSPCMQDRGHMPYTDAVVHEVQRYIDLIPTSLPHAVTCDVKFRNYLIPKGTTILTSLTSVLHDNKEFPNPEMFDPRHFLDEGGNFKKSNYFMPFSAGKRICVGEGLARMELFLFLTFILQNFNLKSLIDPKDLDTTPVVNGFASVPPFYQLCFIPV
Sequence of Apoptosis regulator Bcl-2 (Homo sapiens) (P10415 whole entry, looked up): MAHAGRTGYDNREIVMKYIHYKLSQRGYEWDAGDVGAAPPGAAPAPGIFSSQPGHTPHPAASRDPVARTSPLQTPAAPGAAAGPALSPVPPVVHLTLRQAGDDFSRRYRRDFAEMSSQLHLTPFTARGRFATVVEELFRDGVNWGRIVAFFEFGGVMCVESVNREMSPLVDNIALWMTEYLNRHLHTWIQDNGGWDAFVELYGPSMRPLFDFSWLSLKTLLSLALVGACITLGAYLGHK
Sequence of Caspase-3 (Homo sapiens) (P42574 whole entry, looked up): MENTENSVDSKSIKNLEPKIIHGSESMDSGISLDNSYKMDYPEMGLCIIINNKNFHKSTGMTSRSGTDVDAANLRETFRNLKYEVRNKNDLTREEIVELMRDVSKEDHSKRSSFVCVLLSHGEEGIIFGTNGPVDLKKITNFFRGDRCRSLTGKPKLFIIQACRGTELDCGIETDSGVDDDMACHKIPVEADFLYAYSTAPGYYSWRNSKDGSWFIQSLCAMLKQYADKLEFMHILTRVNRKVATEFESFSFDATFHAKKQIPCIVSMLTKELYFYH

CS(=O)(=O)OCCCCOS(C)(=O)=O
inactive: [1] | [2] | BCL2L11 (gene 10018) | [3] | [4] | [5] | Caspase-3 (Homo sapiens) | [6] | [7] | [8] | [9] | [10] | CYP2C8 (gene 1558) | CYP2C9 (gene 1559) | CYP2E1 (gene 1571) | CYP4A11 (gene 1579) | [11] | [12] | [13] | [14]
